# Assay outcomes: PubChem BioAssay, National Center for Advancing Translational Sciences (NCATS)
# NPC1 prom act = NPC1 promoter activation; 2.4% of 320,000 active; Huh7 NPC1 promoter luciferase reporter, 24 h; Potency, µM (highest dose often 9.22 µM), usual class: activators; AID 485313; also: nearly all actives have a fitted effect of over 60% in size
#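 Compounds in DMSO were transferred onto Huh7 NPC1-luciferase reporter cells pre-incubated 2 h; after 24 h at 37 °C, Amplite reagent was dispensed and luminescence recorded 10 min later.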
# uPA generation = inhibitors of cell surface uPA generation. 0.31% of 330,000 active. cell surface uPA generation assay, qHTS. Potency, µM (highest dose often 38.3 µM), actives largely listed as inhibitors; active = well fitted inhibition curve with a large enough effect; inconclusive = small, poorly fitted or top-dose-only effect; inactive = no such curve, though single readings can be large or run the other way; tested in mouse RAW 264.7 cells; also: nearly all actives have a fitted effect of over 55% in size
# Rab9 prom act = Rab9 promoter activation. 2.8% of 320,000 active. Potency, µM (doses to about 9.22 µM), hits mostly activators. AID 485297. Huh7 Rab9 promoter-luciferase reporter, luminescence, 24 h; also: nearly all actives have a fitted effect of over 60% in size
#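 Quantitative HTS format; Huh7 Rab9-luciferase reporter cells (1500/well) receive compound 2 h post-plating, incubate 24 h at 37 °C, then get luciferase reagent for 10 min before luminescence reading.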
# SMN2 splice enh = enhancers of SMN2 splice variant expression. HEK293 SMN2-luciferase splicing reporter, luminescence, 30-36 h. Potency, µM (series often up to 46.1 µM), usual class: activators. 2.8% of 210,000 active; also: nearly all actives have a fitted effect of over 55% in size
#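 qHTS luciferase splicing reporter: luminescence rises when SMN2 exon 7 is included in transfected HEK293 cells. Compound exposure lasted 30-36 h at 37C, with 4.5 mM final sodium butyrate as control, followed by a ONE-Glo read.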
# ELG1 genotox = inducers of genotoxicity in HEK293T ELG1-luciferase cells; HEK293T ELG1-luciferase reporter, luminescence, 16 h; 1.3% of 330,000 active; AID 504466; Potency, µM (highest dose often 46 µM), usual class: activators; also: nearly all actives have a fitted effect of over 60% in size
#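 HEK293T cells expressing luciferase-tagged ELG1 were treated with compound or DMSO for 16 hr at 37°C. Luciferase activity was then read after 30 min with ONE-Glo at room temperature; rising signal flags genetic stress.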
# FLuc modulator = inhibits or activates purified firefly luciferase, miR-21 counter-screen | P08659 | 6.9% of 360,000 active | purified FLuc, Km substrates, luminescence inhibition | Potency, µM (titrated, usually from 57.5 µM), most hits filed as inhibitors; also: nearly all actives have a fitted effect of over 55% in size
# Target sequence (P08659 whole entry, looked up): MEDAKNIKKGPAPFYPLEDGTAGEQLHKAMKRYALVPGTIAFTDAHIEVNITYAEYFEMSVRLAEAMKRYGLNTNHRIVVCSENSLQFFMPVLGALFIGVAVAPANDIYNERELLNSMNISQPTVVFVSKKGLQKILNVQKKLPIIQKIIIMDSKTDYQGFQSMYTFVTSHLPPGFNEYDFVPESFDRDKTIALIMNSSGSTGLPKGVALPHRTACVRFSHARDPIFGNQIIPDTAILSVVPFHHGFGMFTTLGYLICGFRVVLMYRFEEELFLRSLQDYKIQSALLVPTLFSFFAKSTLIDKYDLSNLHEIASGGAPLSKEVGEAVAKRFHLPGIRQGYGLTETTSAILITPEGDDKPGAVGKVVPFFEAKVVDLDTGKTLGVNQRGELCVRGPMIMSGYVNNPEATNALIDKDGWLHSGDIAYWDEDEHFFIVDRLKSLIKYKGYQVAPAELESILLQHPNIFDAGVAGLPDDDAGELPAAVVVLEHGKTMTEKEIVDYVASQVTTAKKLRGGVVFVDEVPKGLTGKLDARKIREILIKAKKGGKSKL
#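 Biochemical qHTS of compounds, final roughly 60 µM downward over six points, against 10 nM purified firefly luciferase using Km concentrations of substrates (10 uM D-luciferin, 10 uM ATP) in Tris acetate pH 7.5 buffer; luminescence output.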
# Numbers stand for hits; n = inactive; u = inconclusive; x = no result given; ! = a repeat was not active; [ ] = remark or other dose. The list is not random: actives were taken first. Their share in the collection is about 7.3%. Unless noted, calls follow the shape of the dose curve; as a rule, active = well fitted curve in the direction sought with a large enough effect; inconclusive = small, poorly fitted or top-dose-only effect, or another doubt; inactive = no such curve, though single readings can be large; an effect the other way counts as inactive or inconclusive.
SMILES,NPC1 prom act,uPA generation,Rab9 prom act,SMN2 splice enh,ELG1 genotox,FLuc modulator
CS(=O)(=O)c1ccc(C(=O)OCC(=O)NC(=O)C2CCCCC2)cc1[N+](=O)[O-],n,n,n,n,n,n
Cc1ccc(NC(=O)C2CCCN2c2nn3c(=O)cc(C)nc3s2)cc1 (configuration not stated),n,n,n,x,n,n
COc1ccc(CNS(=O)(=O)c2cnc(N)nc2)c(OC)c1,x,x,x,x,x,n
O=C(CSc1nnc(NC(=O)c2ccco2)s1)Nc1cccc(F)c1,u,u,u,x,u,6.7µM
CCOc1ccc(-n2c(SCC(=O)Nc3ccc4c(c3)OCCO4)nc3c([nH]c4ccccc43)c2=O)cc1,x,x,x,x,x,n
Cn1nnnc1Sc1ncnc2scc(-c3ccc(-c4ccccc4)cc3)c12,x,2µM,x,x,n,x
Cc1cc(C(=O)Nc2nc(C)c(C(=O)N(C)C)s2)ccc1[N+](=O)[O-],0.35µM,n,0.45µM,1.8µM,2.6µM,4.3µM
C=C(C)C(=O)Nc1nnc(-c2cccs2)s1,n,n,n,n,n,16.9µM
CCc1cc2c(N=Nc3c(O)[nH]c4ccccc34)ncnc2s1,u,n,n,n,n,n
O=C(O)C1CC(C2CCCCN2)CN2CCCCC12 (configuration not stated),x,x,x,n,x,x
c1ccc(CN2CCN(c3nc4ccccc4s3)CC2)cc1,1.4µM,n,0.71µM,x,9.2µM,2.7µM
CC(C)(C)c1ccc(OCC(=O)Nc2c(C(=O)c3ccc(F)cc3)oc3ccccc23)cc1,x,x,x,n,x,n
CNc1ccccc1C(=O)N1CCc2c([nH]c3ccccc23)C1=O,x,x,x,n,x,x
O=C(C1CCCN(S(=O)(=O)c2ccc(Br)s2)C1)N1CCN(c2ccccc2F)CC1 (configuration not stated),x,x,x,n,x,n
O=C(Nc1ccc2ccccc2c1)c1cccnc1,4µM,n,1.4µM,u,u,9.5µM
C#CCN1C(=O)S/C(=C\c2ccc(-c3ccc(Cl)c(C(=O)O)c3)o2)C1=O,0.794µM,n,1.78µM,x,16.4µM,10.7µM
CSc1nnc2c3ccccc3n(CCc3ccccc3)c2n1,n,n,n,4µM,n,n
Cc1ccc(-n2nc3c(=O)n(CC(=O)NCCC(C)C)nc(C)c3c2C)cc1,x,x,x,x,x,n
CCOc1ccc(OCCSc2nc(C)cc(=O)[nH]2)cc1,u,n,u,n,u,13.5µM
Cc1ccc2nc(NC(=O)CSc3cc(C)[nH]c(=O)n3)sc2c1,x,x,x,x,x,n
O=C(NC12CC3CC(CC(C3)C1)C2)c1ccc([N+](=O)[O-])o1,n,u,n,x,n,u
Cc1cc(C)c(C(=O)Nc2ccccc2)c(SCC(=O)Nc2ccc(Br)cc2C)n1,x,x,x,x,x,n
O=C(NC(=S)Nc1ccc2c(c1)OCCO2)c1ccccc1F,2.51µM,n,1.26µM,u,u,5.36µM
COc1cc2c(cc1OC)-c1cc(Nc3ccc4c(c3)OCCO4)nc(=O)n1CC2,n,n,n,n,u,15µM
Cc1cccc(C)c1NC(=S)/N=C/N(C)C,n,n,n,n,n,n
SMILES,NPC1 prom act,uPA generation,Rab9 prom act,SMN2 splice enh,ELG1 genotox,FLuc modulator
Cc1cc(C(=O)CN2C(=O)NC(CC(C)C)C2=O)c(C)n1-c1ccccc1F (configuration not stated),2.2µM,n,1.1µM,n,u,13µM
COc1ccc(-c2cn3nc(SCC(=O)NC4CCCCC4)ccc3n2)cc1,0.56µM,n,0.71µM,x,u,0.34µM
C/C=C(/C)C(=O)Nc1cccc(C2=NOC3(C2)C[C@@H](C(N)=O)N(C(=O)c2ccc(OC)cc2)C3)c1 (some centres not stated),n,n,n,x,n,n
COc1ccc2oc(C(=O)OC(C)C(=O)Nc3ccc(N4CCOCC4)cc3)c(C)c2c1 (configuration not stated),n,u,n,x,n,n
CCn1cc(S(=O)(=O)c2cccc(C)c2)c(=O)c2cc(F)c(N3CCCCC3C)cc21 (configuration not stated),x,x,x,x,x,n
N/C(=N\OC(=O)Cc1ccccc1[N+](=O)[O-])c1ccccn1,n,n,n[1.84 µM],n,u,u
CN1CCN(NC(=O)c2cccc(F)c2)CC1,n,n,n,n,n,n
Cc1cc(=O)n2nc(-c3ccc(C(F)(F)F)cc3)sc2n1,u,n,u,11µM,4µM,u
O=C(Nc1ccc2c(c1)CCC2)C1COc2ccccc2O1 (configuration not stated),4µM,x,2.5µM,16µM,21µM,19µM
Fc1cccc(/C=N/Nc2ccccn2)c1,3.16µM,n,3.16µM,u,u,12µM
Cc1ccc(C)c(Cn2c(=O)n(CCCC(=O)NCCc3ccc(Cl)cc3)c(=O)c3ccccc32)c1,x,x,x,n,x,n
CCn1c(SCC(=O)N/N=C/C(C)=C/c2ccco2)nnc1-c1ccccc1,n,x,n,n,n,15µM
COc1ccc(NC(=O)c2cc(-c3ccccc3Cl)on2)cc1,u,n,u,x,n,8.5µM
CN(c1ccccc1)S(=O)(=O)c1nnc(NC(=O)COc2ccccc2)s1,n,n,n,x,n,0.426µM!
COc1ccccc1-c1cc(C(=O)Nc2cccnc2Cl)no1,n,n,n,x,n,n
CCOC(=O)c1sc(-c2ccc(F)cc2)cc1N,u,x,2.5µM,u,14µM,9.5µM
CSc1ccc(-c2nnn(Cc3ccccn3)n2)cc1,4µM,n,2.5µM,u,u,12µM
COc1ccc2c(c1)C(=O)[C@H](OC(=O)Nc1ccc(C)c(Br)c1)[C@@H](c1ccc(OC)c(Br)c1)O2,x,x,x,n,x,x
CN(C)c1ccc(-c2nc(-c3cc4cc(Cl)ccc4oc3=O)cs2)cc1,x,x,x,x,x,n
COC(=O)c1cc(-c2cccs2)[nH]n1,n,n,n,n,n,n
COc1ccc(C2=CC(=O)C=CC2=O)cc1,n,x,n,x,n,8.5µM
Cc1ccnc(NC(=O)CCC(=O)c2cccs2)c1,u,n,u,x,u,0.34µM
CCCCOc1ccc(/C=c2\sc3ncnn3c2=O)cc1,n,n,n,n,n,n
CCc1ccccc1Nc1ncnc2c1cnn2-c1ccc(Cl)cc1,x,x,x,x,x,12µM
CC(=O)N1c2ccccc2CC1C(=O)NCc1cccc(Cl)c1 (configuration not stated),x,x,x,n,x,n
SMILES,NPC1 prom act,uPA generation,Rab9 prom act,SMN2 splice enh,ELG1 genotox,FLuc modulator
Cc1ccc(C(=O)COC(=O)CCCC(=O)Nc2cc(C(F)(F)F)ccc2Cl)cc1C,n,n,n,n,n,2.4µM
Cc1ccc2nc(SCC(=O)Nc3nnc(SCC(N)=O)s3)[nH]c2c1,n,x,n,n,n,16.9µM
O=C(CSc1nnc(-c2ccccn2)o1)Nc1ccccc1F,0.45µM,n,0.79µM,x,u,n
COc1ccc2c(=O)c(-c3nc(C)cs3)coc2c1,0.63µM,n,1.3µM,4.5µM,u,0.76µM
CCCOc1ccc(-c2nnn(CC(=O)N3CCCC(C)C3)n2)cc1 (configuration not stated),n,n,n,x,n,15µM
COC(=O)c1ccc(-c2nc3ccc(C)cc3o2)cc1,u,n,u,4.47µM,u,1.2µM
CCCN(CCC)C(=O)Cn1c(=O)n(-c2ccc(OC)cc2)c(=O)c2ccc(C(=O)NCc3ccc(C)cc3)cc21,x,x,x,n,x,n
Cc1ccc(/C=C/c2onc(C)c2S(=O)(=O)N2CCC(C(=O)N3CCC(N(C)C(C)C)CC3)CC2)cc1,x,x,x,x,x,n
C=Cc1ccc(Cn2c(=O)n(-c3cccc(C)c3)c(=O)c3c2c2cc(C)ccc2n3C)cc1,x,x,x,x,x,n
Cc1ccc(NC(=O)c2cccc(Cl)c2)nc1,n,n,n,n,n,u
COc1ccc(/C=C(\C#N)C(=O)OCC(=O)NC(C)c2ccccc2)cc1 (configuration not stated),n,n,n,n,n,n
CCc1ccc2oc(C(=O)Nc3cccnc3)c(C)c2c1,u,u,4µM,x,4.1µM,2.1µM
